Experimental data from the supplement of paper PMC10849652.
Of roughly 7,900 targets only a part is listed; those with a hit were picked by preference. About 0.6% of all pairs of compound and target were hits.

compound: NC(=O)Nc1cc(-c2cccc(F)c2)sc1C(=O)N[C@H]1CCCNC1; assay: log2 fold change, soluble protein after heating vs DMSO (PISA); higher = thermal stabilisation; K562 cells, 10 uM, 30 min; active = over 0.2 and 3.5 SD of the protein, either way, in both replicates (recomputed)
Outline: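 Soluble protein was defined as the supernatant after 21,000xg for 90 min. It came from K562 cells at 2×10^6 cells/mL given 10 μM compound for 30 min, heated in aliquots for 3 min across 48°C-58°C, pooled, and extracted in PBS with 0.5% NP-40 at 4°C, and was quantified by TMTpro 16plex LC-MS/MS with equalised channel sums. Thermal stability against control samples, from duplicates, is reported as log2 fold change.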

UniProt Q5VWP2, sequence (Q5VWP2 whole entry, looked up): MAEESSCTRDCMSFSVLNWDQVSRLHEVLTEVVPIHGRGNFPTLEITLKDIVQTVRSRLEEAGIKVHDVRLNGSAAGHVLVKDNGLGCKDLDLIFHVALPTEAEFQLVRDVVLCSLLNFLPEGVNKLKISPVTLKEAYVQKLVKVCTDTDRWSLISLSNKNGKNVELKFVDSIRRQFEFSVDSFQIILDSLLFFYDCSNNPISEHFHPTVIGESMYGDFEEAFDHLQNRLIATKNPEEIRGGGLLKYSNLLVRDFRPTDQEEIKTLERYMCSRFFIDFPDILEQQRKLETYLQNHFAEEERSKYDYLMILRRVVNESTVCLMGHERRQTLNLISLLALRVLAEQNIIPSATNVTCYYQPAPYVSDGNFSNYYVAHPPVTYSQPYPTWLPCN
UniProt Q8NEF9, sequence (Q8NEF9 whole entry, looked up): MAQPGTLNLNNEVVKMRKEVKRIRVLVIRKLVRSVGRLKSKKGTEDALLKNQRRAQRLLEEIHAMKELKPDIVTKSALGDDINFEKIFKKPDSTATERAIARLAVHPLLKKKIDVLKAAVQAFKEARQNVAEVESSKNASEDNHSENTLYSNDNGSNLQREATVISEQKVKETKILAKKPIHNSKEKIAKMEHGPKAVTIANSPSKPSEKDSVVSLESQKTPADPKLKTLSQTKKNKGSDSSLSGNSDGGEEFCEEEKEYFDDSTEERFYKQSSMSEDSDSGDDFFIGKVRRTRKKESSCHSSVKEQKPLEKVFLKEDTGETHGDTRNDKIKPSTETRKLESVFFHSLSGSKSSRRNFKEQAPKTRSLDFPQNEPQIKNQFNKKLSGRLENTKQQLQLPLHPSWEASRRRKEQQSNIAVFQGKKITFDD
UniProt Q8N1F8, sequence (Q8N1F8 whole entry, looked up): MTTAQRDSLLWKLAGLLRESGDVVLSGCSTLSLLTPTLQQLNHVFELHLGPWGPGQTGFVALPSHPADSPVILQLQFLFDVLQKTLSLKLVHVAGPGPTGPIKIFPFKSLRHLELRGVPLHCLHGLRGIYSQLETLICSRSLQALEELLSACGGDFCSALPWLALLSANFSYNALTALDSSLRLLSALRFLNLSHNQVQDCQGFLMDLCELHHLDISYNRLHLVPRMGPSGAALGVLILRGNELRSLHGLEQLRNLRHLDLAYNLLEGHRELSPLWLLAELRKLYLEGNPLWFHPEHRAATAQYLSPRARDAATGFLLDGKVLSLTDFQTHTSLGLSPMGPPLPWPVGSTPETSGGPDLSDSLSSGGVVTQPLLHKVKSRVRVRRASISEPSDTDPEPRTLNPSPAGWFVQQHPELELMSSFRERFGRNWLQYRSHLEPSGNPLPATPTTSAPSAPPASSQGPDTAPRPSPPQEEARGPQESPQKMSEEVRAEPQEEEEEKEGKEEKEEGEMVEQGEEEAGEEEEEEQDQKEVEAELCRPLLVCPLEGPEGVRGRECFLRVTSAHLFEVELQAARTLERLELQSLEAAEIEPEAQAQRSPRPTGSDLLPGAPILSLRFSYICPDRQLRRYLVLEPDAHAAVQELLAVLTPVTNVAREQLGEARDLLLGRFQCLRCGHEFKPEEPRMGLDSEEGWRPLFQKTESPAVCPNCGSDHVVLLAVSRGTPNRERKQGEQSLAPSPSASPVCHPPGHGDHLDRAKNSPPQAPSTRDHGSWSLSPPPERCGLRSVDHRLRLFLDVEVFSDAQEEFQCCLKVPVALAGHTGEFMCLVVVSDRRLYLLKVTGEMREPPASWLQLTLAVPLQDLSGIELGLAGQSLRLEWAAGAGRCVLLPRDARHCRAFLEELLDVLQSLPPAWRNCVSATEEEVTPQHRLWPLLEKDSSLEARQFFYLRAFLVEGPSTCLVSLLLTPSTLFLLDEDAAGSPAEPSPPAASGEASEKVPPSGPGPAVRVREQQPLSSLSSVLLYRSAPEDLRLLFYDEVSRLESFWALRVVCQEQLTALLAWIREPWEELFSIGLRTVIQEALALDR
UniProt P08047, sequence (P08047 whole entry, looked up): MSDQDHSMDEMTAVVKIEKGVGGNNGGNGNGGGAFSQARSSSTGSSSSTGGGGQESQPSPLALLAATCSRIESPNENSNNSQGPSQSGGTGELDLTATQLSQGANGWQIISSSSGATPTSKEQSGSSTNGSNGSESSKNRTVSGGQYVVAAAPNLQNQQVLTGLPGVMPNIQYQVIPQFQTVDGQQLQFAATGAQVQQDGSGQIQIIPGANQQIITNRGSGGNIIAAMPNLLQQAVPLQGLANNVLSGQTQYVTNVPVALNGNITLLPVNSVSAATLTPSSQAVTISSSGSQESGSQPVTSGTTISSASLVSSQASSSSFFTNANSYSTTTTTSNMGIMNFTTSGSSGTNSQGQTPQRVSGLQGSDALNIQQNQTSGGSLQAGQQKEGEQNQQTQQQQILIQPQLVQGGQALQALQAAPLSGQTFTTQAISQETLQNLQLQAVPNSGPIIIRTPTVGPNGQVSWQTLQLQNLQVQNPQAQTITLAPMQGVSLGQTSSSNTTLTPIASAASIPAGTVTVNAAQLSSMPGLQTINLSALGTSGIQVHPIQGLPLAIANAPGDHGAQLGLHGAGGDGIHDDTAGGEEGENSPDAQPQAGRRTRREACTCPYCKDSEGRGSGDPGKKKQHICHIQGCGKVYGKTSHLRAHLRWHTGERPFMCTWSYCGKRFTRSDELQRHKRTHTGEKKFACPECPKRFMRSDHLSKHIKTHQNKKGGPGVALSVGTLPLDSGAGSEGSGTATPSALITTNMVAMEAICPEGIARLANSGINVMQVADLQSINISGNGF
UniProt Q9NVC3, sequence (Q9NVC3 whole entry, looked up): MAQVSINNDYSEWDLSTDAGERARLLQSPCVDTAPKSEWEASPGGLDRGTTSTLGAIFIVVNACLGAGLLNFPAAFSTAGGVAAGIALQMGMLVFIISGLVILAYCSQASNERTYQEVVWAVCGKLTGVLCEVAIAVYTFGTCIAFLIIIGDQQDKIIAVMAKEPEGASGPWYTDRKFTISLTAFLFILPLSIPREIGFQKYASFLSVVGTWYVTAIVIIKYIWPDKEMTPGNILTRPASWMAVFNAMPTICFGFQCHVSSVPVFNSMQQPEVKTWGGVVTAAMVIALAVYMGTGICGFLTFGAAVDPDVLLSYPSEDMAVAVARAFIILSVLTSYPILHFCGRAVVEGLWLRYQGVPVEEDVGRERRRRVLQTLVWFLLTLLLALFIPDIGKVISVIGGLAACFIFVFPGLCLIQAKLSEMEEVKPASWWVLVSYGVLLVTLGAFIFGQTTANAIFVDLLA
UniProt P36897, sequence (P36897 whole entry, looked up): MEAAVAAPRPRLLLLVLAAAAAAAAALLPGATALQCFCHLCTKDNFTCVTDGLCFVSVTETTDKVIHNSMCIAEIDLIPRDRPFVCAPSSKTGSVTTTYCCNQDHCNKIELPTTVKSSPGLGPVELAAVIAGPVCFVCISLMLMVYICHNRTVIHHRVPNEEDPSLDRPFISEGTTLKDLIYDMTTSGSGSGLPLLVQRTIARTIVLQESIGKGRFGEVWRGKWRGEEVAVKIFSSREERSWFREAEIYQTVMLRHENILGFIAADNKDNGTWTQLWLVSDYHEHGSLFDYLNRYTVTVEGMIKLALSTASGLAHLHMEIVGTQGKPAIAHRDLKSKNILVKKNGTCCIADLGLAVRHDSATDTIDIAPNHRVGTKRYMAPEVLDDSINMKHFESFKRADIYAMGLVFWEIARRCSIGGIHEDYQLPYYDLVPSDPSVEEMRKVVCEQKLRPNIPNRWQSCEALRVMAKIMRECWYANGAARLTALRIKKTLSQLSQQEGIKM
UniProt Q93075, sequence (Q93075 whole entry, looked up): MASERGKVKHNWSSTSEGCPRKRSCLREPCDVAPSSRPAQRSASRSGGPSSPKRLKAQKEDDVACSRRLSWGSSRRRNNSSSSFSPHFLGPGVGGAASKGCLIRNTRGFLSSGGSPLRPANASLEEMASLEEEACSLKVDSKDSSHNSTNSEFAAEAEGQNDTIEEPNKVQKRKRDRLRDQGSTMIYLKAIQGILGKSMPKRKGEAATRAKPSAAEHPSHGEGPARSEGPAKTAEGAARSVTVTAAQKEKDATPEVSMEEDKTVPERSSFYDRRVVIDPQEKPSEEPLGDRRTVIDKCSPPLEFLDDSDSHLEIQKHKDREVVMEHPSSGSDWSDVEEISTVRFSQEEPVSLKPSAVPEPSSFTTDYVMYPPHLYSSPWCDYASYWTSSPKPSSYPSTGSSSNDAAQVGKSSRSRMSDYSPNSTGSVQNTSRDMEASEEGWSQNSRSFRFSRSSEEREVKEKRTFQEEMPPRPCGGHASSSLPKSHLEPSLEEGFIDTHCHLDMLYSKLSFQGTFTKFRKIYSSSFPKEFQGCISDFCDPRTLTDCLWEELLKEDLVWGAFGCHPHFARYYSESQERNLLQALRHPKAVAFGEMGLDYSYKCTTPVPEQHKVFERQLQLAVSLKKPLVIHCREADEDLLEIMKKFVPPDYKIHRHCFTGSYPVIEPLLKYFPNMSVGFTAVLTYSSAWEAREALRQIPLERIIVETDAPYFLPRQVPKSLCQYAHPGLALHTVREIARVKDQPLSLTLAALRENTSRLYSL
UniProt P04183, sequence (P04183 whole entry, looked up): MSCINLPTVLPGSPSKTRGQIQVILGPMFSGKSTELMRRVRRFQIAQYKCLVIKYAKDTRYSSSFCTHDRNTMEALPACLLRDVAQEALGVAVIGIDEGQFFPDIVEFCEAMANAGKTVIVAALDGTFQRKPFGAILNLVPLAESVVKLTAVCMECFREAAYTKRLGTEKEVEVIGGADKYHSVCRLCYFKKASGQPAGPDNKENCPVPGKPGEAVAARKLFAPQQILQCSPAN
UniProt Q96CW6, sequence (Q96CW6 whole entry, looked up): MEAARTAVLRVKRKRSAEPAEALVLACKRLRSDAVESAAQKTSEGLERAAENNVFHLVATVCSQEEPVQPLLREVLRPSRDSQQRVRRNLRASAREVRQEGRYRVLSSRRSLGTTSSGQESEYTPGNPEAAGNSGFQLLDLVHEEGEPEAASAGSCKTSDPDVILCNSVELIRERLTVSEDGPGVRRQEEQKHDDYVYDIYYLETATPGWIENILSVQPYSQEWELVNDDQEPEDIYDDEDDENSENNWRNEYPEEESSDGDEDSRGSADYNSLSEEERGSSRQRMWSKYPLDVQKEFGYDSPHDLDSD

Target	log2 fold change
SMAP (UniProt O00193)	0.007 (inactive)
TGFBR1 isoform 2 (UniProt P36897)	0.029 (inactive)
SLC7A6OS (UniProt Q96CW6)	-0.023 (inactive)
TK1 (UniProt P04183)	0.021 (inactive)
TACC2 (UniProt O95359)	-0.013 (inactive)
TATDN2 (UniProt Q93075)	-0.115 (inactive)
STK11IP (UniProt Q8N1F8)	0.098 (inactive)
SRXN1 (UniProt Q9BYN0)	-0.013 (inactive)
SSRP1 (UniProt Q08945)	-0.017 (inactive)
STK38L (UniProt Q9Y2H1)	-0.046 (inactive)
TAF9 (UniProt Q16594)	-0.352 (inactive)
SP1 (UniProt P08047)	-0.017 (inactive)
SRPRB (UniProt Q9Y5M8)	0.048 (inactive)
SLC38A7 (UniProt Q9NVC3)	-0.017 (inactive)
SP100 isoform 4 (UniProt P23497)	0.03 (inactive)
TK1 (UniProt K7ERV3)	-0.127 (inactive)
SMARCA4 (UniProt P51532)	-0.144 (inactive)
SLC44A2 isoform 2 (UniProt Q8IWA5)	-0.086 (inactive)

Target	log2 fold change
TBC1D20 isoform 3 (UniProt Q96BZ9)	-0.062 (inactive)
SRSF6 (UniProt Q13247)	-0.06 (inactive)
SRC isoform 2 (UniProt P12931)	-0.578 (active)
SMG1 (UniProt Q96Q15)	-0.073 (inactive)
SRCAP (UniProt Q6ZRS2)	-0.079 (inactive)
SNRPB2 (UniProt P08579)	0.047 (inactive)
STARD3 (UniProt Q14849)	0.014 (inactive)
SNX15 (UniProt Q9NRS6)	0.106 (inactive)
TIAL1 isoform 2 (UniProt Q01085)	-0.014 (inactive)
TENT5C (UniProt Q5VWP2)	-0.095 (inactive)
SLC39A11 (UniProt Q8N1S5)	0 (inactive)
TFB2M (UniProt Q9H5Q4)	-0.029 (inactive)
SSBP4 (UniProt Q9BWG4)	0.177 (inactive)
SYNE1 (UniProt Q8NF91)	-0.006 (inactive)
SRFBP1 (UniProt Q8NEF9)	0.038 (inactive)
STRN (UniProt O43815)	-0.055 (inactive)
SYNE2 isoform 2 (UniProt Q8WXH0)	-0.229 (inactive)
SNX12 isoform 1 (UniProt Q9UMY4)	-0.022 (inactive)
